Measurements as given in PubChem BioAssay AID1159580 (chemical genetic matrix, 2015).
The campaign covered roughly 5,500 compounds. About 2,000 (36%) were called active. About 18% were inconclusive and are not listed. Rule as the data show it: active = normalized growth mostly below about 0.91 (no sharp cut-off); inconclusive = no clear call, values can overlap the other calls; inactive = mostly above about 0.92. The list shows a part of the results.

Assay: chemical genetic growth profiling, strain panel (AID 1159580);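 also: tested at 20 µM; growth read once vehicle control cultures reached saturation at 30 °C; 1 = growth at the plate median or of vehicle wells; lower values mean less growth of the strain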
Settings: growth OD

Measured: normalized growth

COc1ccc(C(CN(C)C)C2(O)CCCCC2)cc1 (stereo unspecified)
inactive: S. cerevisiae deletion strains, locus YKL009W, strain mrt4, stronger effect = lower value 0.978 | S. cerevisiae deletion strains, locus YKL068W, stronger effect = lower value 0.996 | S. cerevisiae deletion strains, locus YKL085W, strain MDH1 (second series), stronger effect = lower value 0.994 | S. cerevisiae deletion strains, locus YKL085W, strain MDH1, stronger effect = lower value 0.994 | S. cerevisiae deletion strains, locus YKL160W, strain elf1, stronger effect = lower value 0.97 | S. cerevisiae deletion strains, locus YKL190W, strain CNB1, stronger effect = lower value 1 | S. cerevisiae deletion strains, locus YKR001C, strain vps1, stronger effect = lower value 0.977 | S. cerevisiae deletion strains, locus YKR026C, strain gcn3, stronger effect = lower value 0.994 | S. cerevisiae deletion strains, locus YKR091W, strain srl3, stronger effect = lower value 0.969 | S. cerevisiae deletion strains, locus YLL001W, strain dnm1, stronger effect = lower value 0.981 | S. cerevisiae deletion strains, locus YLL026W, stronger effect = lower value 0.997 | S. cerevisiae deletion strains, locus YLL041C, strain sdh2, stronger effect = lower value 0.979 | S. cerevisiae deletion strains, locus YLR027C, strain aat2, stronger effect = lower value 0.989 | S. cerevisiae deletion strains, locus YLR039C, strain RIC1, stronger effect = lower value 1.05 | S. cerevisiae deletion strains, locus YLR058C, strain SHM2, stronger effect = lower value 1.01 | S. cerevisiae deletion strains, locus YLR102C, strain apc9, stronger effect = lower value 0.989 | S. cerevisiae deletion strains, locus YLR113W, strain HOG1, stronger effect = lower value 1.04 | S. cerevisiae deletion strains, locus YLR221C, strain rsa3, stronger effect = lower value 1.01 | S. cerevisiae deletion strains, locus YLR258W, strain gsy2, stronger effect = lower value 0.978 | S. cerevisiae deletion strains, locus YLR262C, strain YPT6 (second series), stronger effect = lower value 0.966 | S. cerevisiae deletion strains, locus YLR262C, strain YPT6, stronger effect = lower value 1.03 | S. cerevisiae deletion strains, locus YLR268W, strain sec22, stronger effect = lower value 0.981 | S. cerevisiae deletion strains, locus YLR320W, strain mms22, stronger effect = lower value 1.02 | S. cerevisiae deletion strains, locus YLR330W, strain CHS5, stronger effect = lower value 1.01 | S. cerevisiae deletion strains, locus YLR342W, strain FKS1 (second series), stronger effect = lower value 1.03 | S. cerevisiae deletion strains, locus YLR342W, strain FKS1, stronger effect = lower value 0.976 | S. cerevisiae deletion strains, locus YLR357W, strain rsc2, stronger effect = lower value 0.936 | S. cerevisiae deletion strains, locus YLR370C, strain arc18, stronger effect = lower value 0.989 | S. cerevisiae deletion strains, locus YLR371W, strain rom2, stronger effect = lower value 0.985 | S. cerevisiae deletion strains, locus YLR384C, strain iki3, stronger effect = lower value 0.996 | S. cerevisiae deletion strains, locus YLR418C, strain cdc73, stronger effect = lower value 0.96 | S. cerevisiae deletion strains, locus YML016C, strain PPZ1, stronger effect = lower value 1.01 | S. cerevisiae deletion strains, locus YML032C, strain rad52, stronger effect = lower value 0.991 | S. cerevisiae deletion strains, locus YML120C, strain ndi1, stronger effect = lower value 1 | S. cerevisiae deletion strains, locus YML124C, strain tub3, stronger effect = lower value 0.989 | S. cerevisiae deletion strains, locus YMR058W, strain fet3, stronger effect = lower value 0.989 | S. cerevisiae deletion strains, locus YMR078C, strain ctf18, stronger effect = lower value 0.993 | S. cerevisiae deletion strains, locus YMR125W, strain sto1, stronger effect = lower value 0.919 | S. cerevisiae deletion strains, locus YMR129W, stronger effect = lower value 0.993 | S. cerevisiae deletion strains, locus YMR205C, strain PFK2, stronger effect = lower value 0.998 | S. cerevisiae deletion strains, locus YMR223W, strain ubp8, stronger effect = lower value 0.99 | S. cerevisiae deletion strains, locus YMR231W, strain pep5, stronger effect = lower value 0.978 | S. cerevisiae deletion strains, locus YMR263W, strain SAP30, stronger effect = lower value 1.01 | S. cerevisiae deletion strains, locus YMR307W, strain GAS1, stronger effect = lower value 1 | S. cerevisiae deletion strains, locus YNL067W, strain RPL9B, stronger effect = lower value 0.991 | S. cerevisiae deletion strains, locus YNL071W, strain lat1, stronger effect = lower value 1 | S. cerevisiae deletion strains, locus YNL128W, strain TEP1, stronger effect = lower value 1.01 | S. cerevisiae deletion strains, locus YNL153C, strain GIM3, stronger effect = lower value 1.01 | S. cerevisiae deletion strains, locus YNL183C, strain NPR1, stronger effect = lower value 0.969 | S. cerevisiae deletion strains, locus YNL209W, strain ssb2, stronger effect = lower value 0.981 | S. cerevisiae deletion strains, locus YNL233W, strain BNI4, stronger effect = lower value 1.02 | S. cerevisiae deletion strains, locus YNL248C, strain rpa49, stronger effect = lower value 0.925 | S. cerevisiae deletion strains, locus YNL250W, strain rad50, stronger effect = lower value 0.993 | S. cerevisiae deletion strains, locus YNL271C, strain bni1, stronger effect = lower value 0.987 | S. cerevisiae deletion strains, locus YNL298W, strain CLA4, stronger effect = lower value 0.991 | S. cerevisiae deletion strains, locus YNL307C, strain MCK1, stronger effect = lower value 0.981 | S. cerevisiae deletion strains, locus YNL322C, strain KRE1 (second series), stronger effect = lower value 0.965 | S. cerevisiae deletion strains, locus YNL322C, strain KRE1, stronger effect = lower value 1.01 | S. cerevisiae deletion strains, locus YNR049C, strain mso1, stronger effect = lower value 0.982 | S. cerevisiae deletion strains, locus YNR052C, strain pop2, stronger effect = lower value 0.998 | S. cerevisiae deletion strains, locus YOL006C, strain TOP1, stronger effect = lower value 1.04 | S. cerevisiae deletion strains, locus YOL012C, strain htz1 0.805 | S. cerevisiae deletion strains, locus YOL147C, strain pex11, stronger effect = lower value 0.984 | S. cerevisiae deletion strains, locus YOR001W, strain rrp6, stronger effect = lower value 1.01 | S. cerevisiae deletion strains, locus YOR061W, strain CKA2, stronger effect = lower value 1.01 | S. cerevisiae deletion strains, locus YOR069W, strain VPS5, stronger effect = lower value 0.995 | S. cerevisiae deletion strains, locus YOR070C, strain gyp1, stronger effect = lower value 0.986 | S. cerevisiae deletion strains, locus YOR080W, strain dia2, stronger effect = lower value 0.973 | S. cerevisiae deletion strains, locus YOR083W, strain WHI5, stronger effect = lower value 0.932 | S. cerevisiae deletion strains, locus YOR106W, strain vam3, stronger effect = lower value 0.967 | S. cerevisiae deletion strains, locus YOR136W, strain idh2, stronger effect = lower value 0.986 | S. cerevisiae deletion strains, locus YOR144C, strain elg1, stronger effect = lower value 0.998 | S. cerevisiae deletion strains, locus YOR184W, strain ser1, stronger effect = lower value 1 | S. cerevisiae deletion strains, locus YOR231W, strain MKK1, stronger effect = lower value 1.01 | S. cerevisiae deletion strains, locus YOR265W, strain rbl2, stronger effect = lower value 0.989 | S. cerevisiae deletion strains, locus YOR270C, strain vph1, stronger effect = lower value 0.945 | S. cerevisiae deletion strains, locus YOR290C, strain snf2, stronger effect = lower value 0.974 | S. cerevisiae deletion strains, locus YOR316C, strain cot1, stronger effect = lower value 0.999 | S. cerevisiae deletion strains, locus YPL051W, strain arl3, stronger effect = lower value 0.994 | S. cerevisiae deletion strains, locus YPL055C, strain LGE1, stronger effect = lower value 1.03 | S. cerevisiae deletion strains, locus YPL078C, strain atp4, stronger effect = lower value 0.969 | S. cerevisiae deletion strains, locus YPL106C, strain sse1, stronger effect = lower value 0.977 | S. cerevisiae deletion strains, locus YPL240C, strain hsp82, stronger effect = lower value 0.996 | S. cerevisiae deletion strains, locus YPL241C, strain CIN2, stronger effect = lower value 1 | S. cerevisiae deletion strains, locus YPL256C, strain CLN2, stronger effect = lower value 0.992 | S. cerevisiae deletion strains, locus YPR119W, strain clb2, stronger effect = lower value 0.993 | S. cerevisiae deletion strains, locus YPR141C, strain kar3, stronger effect = lower value 0.991 | S. cerevisiae deletion strains, locus YPR163C, strain tif3, stronger effect = lower value 0.984 | S. cerevisiae deletion strains, locus YPR167C, strain met16, stronger effect = lower value 0.989 | S. cerevisiae deletion strains, strain wtn01, stronger effect = lower value 0.983 | S. cerevisiae strains, strain wild type, stronger effect = lower value 1
